Measured values reported in PubChem BioAssay (NCATS).
“And” between values parts separate entries of the source, which are not always exact repeats. Identical values can stand only once. Results filed as inconclusive are left out. The source made the active and inactive calls. Calls come from the whole dose curve; as a rule, active = well fitted curve in the direction sought with a large enough effect; inconclusive = small, poorly fitted or top-dose-only effect, or another doubt; inactive = no such curve, though single readings can be large; an effect the other way counts as inactive or inconclusive.

Columns and labels:
[1] = qHTS of pediatric cancer cell lines to identify multiple opportunities for drug repurposing: Primary screen for SK-N-MC cells (AID 1347093); note: potency is the fitted concentration of half-maximal effect
Outline: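 Metabolically active cells were quantified by ATP-dependent luminescence (CellTiter-Glo, 15 min at room temperature) following 48 h treatment. Cells had been plated at 500-1,000 per well and settled for 5 h beforehand.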

[2] = qHTS of pediatric cancer cell lines to identify multiple opportunities for drug repurposing: Primary screen for NB-EBc1 cells (AID 1347095); note: potency is the fitted concentration of half-maximal effect
Outline: (§1)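 Phenotypic viability qHTS, 48 h compound exposure, CellTiter-Glo luminescence read-out; multi-concentration dosing so that potency and efficacy derive directly from the primary screen's curves.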

[3] = qHTS of pediatric cancer cell lines to identify multiple opportunities for drug repurposing: Primary screen for U-2 OS cells (AID 1347096); note: nearly all actives have a fitted effect of over 50% in size; note: potency is the fitted concentration of half-maximal effect
Outline: (§2)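 Viability after 48 h compound treatment at 37C, 500-1,000 cells/well, read as ATP luminescence with CellTiter-Glo. Primary screens used 11-point (MIPE, 0.78 nM-46 µM) or 8-point (NPC, 0.59 nM-46 µM) final concentrations; follow-up screens used 11-point dilutions.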

[4] = qHTS of pediatric cancer cell lines to identify multiple opportunities for drug repurposing: Primary screen for Saos-2 cells (AID 1347097); note: nearly all actives have a fitted effect of over 40% in size; note: potency is the fitted concentration of half-maximal effect
Outline: as §1

[5] = qHTS of pediatric cancer cell lines to identify multiple opportunities for drug repurposing: Primary screen for SK-N-SH cells (AID 1347098); note: nearly all actives have a fitted effect of over 65% in size; note: potency is the fitted concentration of half-maximal effect
Outline: (§3)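 Cells (500-1,000/well) rested 5 h, then received compounds for 48 h; metabolically active cells were measured by CellTiter-Glo luminescence. Final concentrations spanned up to 46 µM (MIPE, 11-point) or 0.59 nM-46 µM (NPC, 8-point) in primary screens, 11-point in follow-ups.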

[6] = qHTS of pediatric cancer cell lines to identify multiple opportunities for drug repurposing: Primary screen for NB1643 cells (AID 1347099); note: nearly all actives have a fitted effect of over 50% in size; note: potency is the fitted concentration of half-maximal effect
Outline: as §1

[7] = qHTS of pediatric cancer cell lines to identify multiple opportunities for drug repurposing: Primary screen for Rh18 cells (AID 1347102); note: nearly all actives have a fitted effect of over 65% in size; note: potency is the fitted concentration of half-maximal effect
Outline: as §2

[8] = qHTS of pediatric cancer cell lines to identify multiple opportunities for drug repurposing: Primary screen for OHS-50 cells (AID 1347103); note: nearly all actives have a fitted effect of over 40% in size; note: potency is the fitted concentration of half-maximal effect
Outline: as §3

[9] = qHTS of pediatric cancer cell lines to identify multiple opportunities for drug repurposing: Primary screen for RD cells (AID 1347104); note: nearly all actives have a fitted effect of over 55% in size; note: potency is the fitted concentration of half-maximal effect
Outline: as §1

[10] = qHTS of pediatric cancer cell lines to identify multiple opportunities for drug repurposing: Primary screen for control Hh wild type fibroblast cells (AID 1347106);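 note: series mostly up to about 46 µM; a drop in luminescence marks cytotoxicity and a rise apparent proliferation; nearly all actives have a fitted effect of over 55% in size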
Outline: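 Cells (500-1,000/well) in growth media were settled 5 h at 37 degrees C, then given compounds for 48 h. Viability was read as CellTiter-Glo luminescence. Primary runs used MIPE at 11 points (0.78 nM-46 µM) and NPC at 8 points (0.59 nM-46 µM); follow-ups used 11 points.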

[11] = qHTS of pediatric cancer cell lines to identify multiple opportunities for drug repurposing: Primary screen for Rh30 cells (AID 1347107); note: series mostly up to about 46 µM; nearly all actives have a fitted effect of over 75% in size
Outline: as §2

[12] = qHTS of pediatric cancer cell lines to identify multiple opportunities for drug repurposing: Primary screen for Rh41 cells (AID 1347108); note: nearly all actives have a fitted effect of over 70% in size; note: potency is the fitted concentration of half-maximal effect
Outline: as §1

[13] = qHTS of pediatric cancer cell lines to identify multiple opportunities for drug repurposing: Primary screen for LAN-5 cells (AID 1347100); note: potency is the fitted concentration of half-maximal effect
Outline: as §2

[14] = qHTS of pediatric cancer cell lines to identify multiple opportunities for drug repurposing: Primary screen for MG 63 (6-TG R) cells (AID 1347105); note: nearly all actives have a fitted effect of over 50% in size; note: potency is the fitted concentration of half-maximal effect
Outline: as §1

[15] = qHTS of pediatric cancer cell lines to identify multiple opportunities for drug repurposing: Confirmatory screen for A673 cells (AID 1347110); note: nearly all actives have a fitted effect of over 65% in size; note: potency is the fitted concentration of half-maximal effect
Outline: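 Cells plated at 500-1,000/well were treated five hours later with multi-point dilutions up to 46 µM final. After two days, CellTiter-Glo was added and luminescence read.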

[16] = qHTS of pediatric cancer cell lines to identify multiple opportunities for drug repurposing: Confirmatory screen for BT-12 cells (AID 1347112); note: nearly all actives have a fitted effect of over 55% in size; note: potency is the fitted concentration of half-maximal effect
Outline: as §2

[17] = qHTS of pediatric cancer cell lines to identify multiple opportunities for drug repurposing: Primary screen for BT-12 cells (AID 1347101); note: nearly all actives have a fitted effect of over 25% in size; note: potency is the fitted concentration of half-maximal effect
Outline: as §3

[18] = qHTS of pediatric cancer cell lines to identify multiple opportunities for drug repurposing: Confirmatory screen for NB1643 cells (AID 1347109); note: nearly all actives have a fitted effect of over 45% in size; note: potency is the fitted concentration of half-maximal effect
Outline: as §2

[19] = qHTS of pediatric cancer cell lines to identify multiple opportunities for drug repurposing: Confirmatory screen for SK-N-MC cells (AID 1347111);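 note: cells exposed to compound for 48 h before the readout; nearly all actives have a fitted effect of over 70% in size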; note: potency is the fitted concentration of half-maximal effect
Outline: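 SK-N-MC cells at 500-1,000 cells/well in growth media were pre-incubated 5 h, then exposed to compounds at 11-point dilutions for 48 h at 37 degrees C, 5% CO2. Viability was read as CellTiter-Glo luminescence.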

[20] = qHTS of pediatric cancer cell lines to identify multiple opportunities for drug repurposing: Primary screen for BT-37 cells (AID 1347094); note: series mostly up to about 57 µM
Outline: as §1

Measured: Potency

CN(C)CCc1c[nH]c2ccc(Cn3cncn3)cc12
active: [4] 11.8 µM
not listed: [13] | [14] | [15] | [16] | [17] | [18] | [19] | [20]
inactive: all other assays above

Cc1nc(Nc2ncc(C(=O)Nc3c(C)cccc3Cl)s2)cc(N2CCN(CCO)CC2)n1
active: [1] 18.7 µM and 16.8 µM | [3] 18.7 µM and 13.3 µM | [7] 0.0335 µM | [8] 24.3 µM and 12.3 µM | [14] 8.4 nM | [15] 20.8 µM | [16] 6.57 µM
inactive: [2] | [6] | [13] | [11] | [12]

CC1=C(C)C(=O)C(C(CCCCCC(=O)O)c2ccccc2)=C(C)C1=O (stereo unspecified)
not listed: [6] | [15] | [16] | [18] | [19] | [20]
inactive: all other assays above

O=C1c2ccccc2-c2n[nH]c3cccc1c23
inactive: [3] | [14] | [10]
active: [1] 2.64 µM | [2] 1.05 µM | [5] 5.41 µM | [6] 2.96 µM | [13] 1.66 µM | [8] 21.7 µM

Cc1cc(Cl)ccc1OCCCC(=O)NO
inactive: [17]
active: [1] 2.09 µM | [2] 4.69 µM | [4] 11.8 µM | [5] 19.2 µM | [6] 4.18 µM | [13] 2.64 µM | [9] 18.7 µM | [14] 7430 nM | [12] 14.8 µM

CC(S)C(=O)NCC(=O)O (stereo unspecified)
not listed: [4] | [6] | [14] | [15] | [19] | [20]
inactive: all other assays above

Cc1cccc(CN2CCN(C(c3ccccc3)c3ccc(Cl)cc3)CC2)c1 (stereo unspecified)
active: [1] 11.9 µM and 18.7 µM | [2] 18.7 µM | [8] 24.6 µM and 24.3 µM
inactive: [3] | [5] | [13] | [7] | [14] | [10] | [11] | [12]

CCCS(=O)c1ccc2nc(NC(=O)OC)[nH]c2c1 (stereo unspecified)
active: [1] 7.5 µM and 18.7 µM | [2] 10.5 µM | [4] 13.3 µM | [13] 16.8 µM | [8] 27.3 µM | [14] 13.3 µM and 18.7 µM
inactive: [3] | [6] | [10]

COC(=O)C1=C(C)NC(C)=C(C(=O)OCCCN2CCC(c3ccccc3)(c3ccccc3)CC2)C1c1cccc([N+](=O)[O-])c1 (stereo unspecified)
inactive: [2] | [6] | [13] | [17] | [7] | [9] | [10] | [12]
active: [1] 23.7 µM | [5] 15.4 µM

C[C@]12CCC(=O)C=C1CC[C@@H]1[C@H]2[C@@H](O)C[C@@]2(C)[C@H]1CC[C@]2(O)C(=O)CO
not listed: [5] | [6] | [19] | [20]
inactive: all other assays above

CCCCc1ccc2nc(NC(=O)OC)[nH]c2c1
active: [1] 5.3 nM and 26.6 nM | [2] 1 nM and 106 nM | [13] 0.0118 µM | [17] 27.3 nM and 61.7 nM | [8] 15.3 nM and 61.7 nM | [18] 0.657 µM | [15] 0.329 µM | [19] 0.329 µM
inactive: [6] | [7]

O=C(CCc1ccc(O)cc1)c1c(O)cc(O)cc1O
active: [1] 0.118 µM | [13] 6.62 µM | [17] 1.22 µM | [8] 0.432 µM
not listed: [2] | [6] | [11] | [20]
inactive: all other assays above

CC(=O)N1CCN(c2ccc(OC[C@H]3CO[C@](Cn4ccnc4)(c4ccc(Cl)cc4Cl)O3)cc2)CC1
active: [1] 23.5 µM | [4] 33.2 µM | [17] 24.3 µM
inactive: [3] | [5] | [6] | [10]

COCCCOc1ccnc(CS(=O)c2nc3ccccc3[nH]2)c1C (stereo unspecified)
not listed: [4] | [15] | [16] | [18] | [19] | [20]
inactive: all other assays above

NCCCCNCCCN
active: [1] 3.32 µM | [5] 7.64 µM | [6] 4.18 µM | [12] 23.5 µM
inactive: [2] | [3] | [17] | [7] | [8] | [9] | [14]

Cc1cccc(-c2[nH]ncc2-c2ccc3ncccc3n2)n1
inactive: [1] | [2] | [3] | [5] | [6] | [13] | [17] | [7] | [9] | [14] | [10]

O=C1NC(=O)C(c2ccccc2[N+](=O)[O-])=C1Nc1ccc(O)c(Cl)c1
inactive: [2] | [3] | [17] | [7] | [8] | [9] | [10] | [12]
active: [1] 0.118 µM

CCCCN(CCCC)CCC(O)c1cc2c(Cl)cc(Cl)cc2c2cc(C(F)(F)F)ccc12 (stereo unspecified)
active: [1] 11.9 µM and 33.2 µM | [8] 30.6 µM
not listed: [4] | [13] | [15] | [16] | [18] | [19] | [20]
inactive: all other assays above

C[C@H](Cc1ccc(O)c(O)c1)[C@@H](C)Cc1ccc(O)c(O)c1
inactive: [5] | [10]
active: [1] 11.8 µM | [2] 2.35 µM | [4] 29.6 µM | [6] 14.8 µM | [13] 10.5 µM | [17] 15.3 µM | [7] 18.7 µM | [8] 24.3 µM | [12] 11.8 µM

Oc1ccc(-c2nc(-c3ccc(F)cc3)c(-c3ccncc3)[nH]2)cc1
active: [1] 2.35 µM | [6] 10.5 µM | [9] 29.6 µM | [12] 16.6 µM | [18] 0.928 µM | [15] 1.17 µM | [19] 1.17 µM | [16] 11.7 µM
inactive: [2] | [3] | [17] | [10]

CN(c1nccc(=O)[nH]1)C1CCN(c2nc3ccccc3n2Cc2ccc(F)cc2)CC1
active: [1] 2.64 µM
not listed: [6] | [8] | [13] | [15] | [16] | [18] | [19] | [20]
inactive: all other assays above

CN(C)C(=O)COC(=O)Cc1ccc(OC(=O)c2ccc(N=C(N)N)cc2)cc1
not listed: [1] | [2] | [4] | [10] | [15] | [16] | [18] | [19]
inactive: all other assays above

CC(=O)O[C@H]1C(=O)[C@@]2(C)C([C@H](OC(=O)c3ccccc3)[C@]3(O)C[C@H](OC(=O)[C@H](O)[C@@H](NC(=O)c4ccccc4)c4ccccc4)C(C)=C1C3(C)C)[C@]1(OC(C)=O)CO[C@@H]1C[C@@H]2O (stereo partly specified)
inactive: [3] | [5] | [10]
active: [1] 0.001 µM | [13] 0.001 µM | [8] 0.001 µM | [12] 0.0042 µM | [15] 0.0147 µM | [19] 0.0117 µM

O=c1c(O)c(-c2cc(O)c(O)c(O)c2)oc2cc(O)cc(O)c12
inactive: [2] | [3] | [5] | [6] | [13] | [17] | [7] | [9] | [10]

Clc1ccc(C(Cn2ccnc2)OCc2ccc(Sc3ccccc3)cc2)c(Cl)c1 (stereo unspecified)
active: [15] 1.17 µM | [19] 18.5 µM | [16] 29.3 µM
not listed: [1] | [4] | [6] | [9] | [13] | [18] | [20]
inactive: all other assays above

O=C(CS(=O)Cc1ccco1)NCC=CCOc1cc(CN2CCCCC2)ccn1 (stereo unspecified)
inactive: [2] | [3] | [4] | [17] | [7] | [8] | [9] | [14] | [10] | [12]

CCCCCCCCOc1ccccc1C(=O)Nc1ccc(C(=O)OCC[N+](C)(CC)CC)cc1
active: [4] 29.6 µM | [17] 17.4 µM
inactive: [2] | [13] | [8] | [14] | [10] | [12]

Nc1nc(OCc2ccccc2)c2[nH]cnc2n1
inactive: [3] | [17] | [7] | [9] | [10] | [18] | [15] | [19]
active: [2] 18.7 µM

O=C(NCCO[N+](=O)[O-])c1cccnc1
not listed: [1] | [6] | [15] | [16] | [18] | [19]
inactive: all other assays above

Cc1cc2cc3c(C)cc(=O)oc3c(C)c2o1
inactive: [2] | [3] | [4] | [17] | [7] | [8] | [14] | [10] | [11]
